Measurements as given in PubChem BioAssay (Tox21).
Records with an inconclusive call do not appear. A call without a number means that no potency is given here. Calls of active or inactive are those of the source. Unless noted, the call rests on the fitted dose curve; in most records, active means well fitted curve in the direction sought with a large enough effect in the repeat runs; inconclusive means weak or mixed curves; inactive means no such curve, though single readings can be large; an effect the other way counts as inactive or inconclusive.

Molecular target: Estrogen receptor (Homo sapiens) (UniProt P03372)
Sequence (P03372 whole entry, looked up): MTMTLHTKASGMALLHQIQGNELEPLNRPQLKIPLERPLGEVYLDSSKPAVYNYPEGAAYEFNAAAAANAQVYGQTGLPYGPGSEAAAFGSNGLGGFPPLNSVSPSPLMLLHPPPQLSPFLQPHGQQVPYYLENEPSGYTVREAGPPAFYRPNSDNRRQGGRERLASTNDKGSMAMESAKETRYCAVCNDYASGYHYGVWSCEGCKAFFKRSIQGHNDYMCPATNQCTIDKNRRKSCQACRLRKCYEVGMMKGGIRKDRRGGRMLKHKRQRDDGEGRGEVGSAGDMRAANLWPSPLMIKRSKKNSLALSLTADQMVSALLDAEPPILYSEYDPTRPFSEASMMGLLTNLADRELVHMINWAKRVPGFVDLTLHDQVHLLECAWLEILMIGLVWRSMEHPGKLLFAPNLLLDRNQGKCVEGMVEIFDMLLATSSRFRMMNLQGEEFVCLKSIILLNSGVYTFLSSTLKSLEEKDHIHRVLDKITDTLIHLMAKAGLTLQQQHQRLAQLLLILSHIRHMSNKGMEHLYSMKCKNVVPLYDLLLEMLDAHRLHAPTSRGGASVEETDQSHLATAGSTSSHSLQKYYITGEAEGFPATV
Assay: qHTS assay to identify small molecule agonists of the estrogen receptor alpha (ER-alpha) signaling pathway using the BG1 cell line (AID 743079); further: nearly all actives have a fitted effect of over 20% in size
Conditions: BG1Luc4E2 cells, ERE-luciferase agonist, 22 h; series mostly up to 70.3 µM
Potency means the concentration at half of the fitted maximal effect.

SMILES | Potency
CC(=O)c1ccc[nH]1 | inactive
CCO[Si](C)(CCCOCC1CO1)OCC (centres undefined) | inactive
COc1ccc(C2C(=O)c3ccccc3C2=O)cc1 | 23.7 µM (active)
CCOC(=O)C(C)O (centres undefined) | inactive
O=C(c1ccccc1)c1ccc(O)cc1 | 9.8 µM (active)
CC12CC3CC(C)(C1)CC(N)(C3)C2 | inactive
NC(=O)c1ccccc1[N+](=O)[O-] | inactive
Cc1ccc(NC(=O)N(C)C)cc1NC(=O)N(C)C | inactive
O=S(=O)(Cl)c1c(Cl)cccc1Cl | inactive
COc1ccc(-n2nc(C(F)F)cc2-c2ccc(S(C)=O)cc2)cc1 (centres undefined) | inactive
CC1=CC[C@@H]2C[C@H]1C2(C)C | inactive
O=[N+]([O-])C1(Br)COCOC1 | inactive
CC(=O)OC(C)C[N+](C)(C)C (centres undefined) | inactive
FC(F)(F)C(F)(F)C(F)(F)C(F)(F)CCI | 27.9 µM (active)
CC(C)(C(=O)c1cccnc1)c1cccnc1 | inactive
COc1cc(OC)c2ccc(=O)oc2c1 | inactive
CC(C)C(O)C(C)(C)CO (centres undefined) | inactive
COc1ccc(C(=O)NCc2ccc(OCCN(C)C)cc2)cc1OC | inactive
CC(CO)(CO)C(=O)O | inactive
CC(C)OC(=O)c1ccccc1C(=O)OC(C)C | inactive
CC1C(C)(C)C2=C(C(=O)CCC2)C1(C)C (centres undefined) | inactive
CC(CCc1ccc(O)cc1)NCCc1ccc(O)c(O)c1 (centres undefined) | inactive
CCN(CC)CCOc1ccccc1C(=O)CCc1ccccc1 | inactive

Tested on: not listed separately
Assay: qHTS assay to identify small molecule antagonists of the estrogen receptor alpha (ER-alpha) signaling pathway using the BG1 cell line (AID 743080; calls by dose curve;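 further: BG1 cells stimulated with 17beta-estradiol alongside compound; nearly all actives have a fitted effect of over 25% in size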)
Conditions: BG1Luc4E2 ERE-luciferase antagonist mode, luminescence; series mostly up to 70.3 µM
In short: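 Endogenous full-length ER-alpha in BG1-Luc-4E2 cells drives a stably integrated 4×ERE luciferase gene; compounds were tested against 17beta-estradiol over 21.5 h, with luminescence and multiplexed viability fluorescence recorded.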

SMILES | Potency
CC(=O)c1ccc[nH]1 | inactive
CCO[Si](C)(CCCOCC1CO1)OCC (centres undefined) | inactive
COc1ccc(C2C(=O)c3ccccc3C2=O)cc1 | inactive
CCOC(=O)C(C)O (centres undefined) | inactive
CC12CC3CC(C)(C1)CC(N)(C3)C2 | inactive
NC(=O)c1ccccc1[N+](=O)[O-] | inactive
Cc1ccc(NC(=O)N(C)C)cc1NC(=O)N(C)C | inactive
O=S(=O)(Cl)c1c(Cl)cccc1Cl | inactive
CC1=CC[C@@H]2C[C@H]1C2(C)C | inactive
O=[N+]([O-])C1(Br)COCOC1 | 96.9 µM (active)
CC(=O)OC(C)C[N+](C)(C)C (centres undefined) | inactive
FC(F)(F)C(F)(F)C(F)(F)C(F)(F)CCI | inactive
CC(C)(C(=O)c1cccnc1)c1cccnc1 | inactive
COc1cc(OC)c2ccc(=O)oc2c1 | inactive
CC(C)C(O)C(C)(C)CO (centres undefined) | inactive
CC(CO)(CO)C(=O)O | inactive
CC(C)OC(=O)c1ccccc1C(=O)OC(C)C | inactive
COC(=O)C1=C(C)NC(C)=C(C(=O)OC(C)(C)CN(C)CCC(c2ccccc2)c2ccccc2)C1c1cccc([N+](=O)[O-])c1 (centres undefined) | 26.6 µM (active)
CC1C(C)(C)C2=C(C(=O)CCC2)C1(C)C (centres undefined) | inactive
CC(CCc1ccc(O)cc1)NCCc1ccc(O)c(O)c1 (centres undefined) | inactive
CCN(CC)CCOc1ccccc1C(=O)CCc1ccccc1 | inactive

Tested on: not listed separately
Assay: qHTS assay to identify small molecule antagonists of the estrogen receptor alpha (ER-alpha) signaling pathway using the BG1 cell line - cell viability counter screen (AID 743081);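 further: compound given together with 17beta-estradiol as the ER stimulus; nearly all actives have a fitted effect of over 45% in size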
Conditions: BG1Luc4E2 viability, CellTiter-Fluor, 22 h; series mostly up to 70.3 µM

SMILES | Potency
CC(=O)c1ccc[nH]1 | inactive
CCO[Si](C)(CCCOCC1CO1)OCC (centres undefined) | inactive
COc1ccc(C2C(=O)c3ccccc3C2=O)cc1 | inactive
O=C(O)c1cc(Cl)cc(Cl)c1O | inactive
COc1ccc(-c2cc(=S)ss2)cc1 | inactive
O=C(c1ccccc1)c1ccc(O)cc1 | inactive
O=C(Oc1ccccc1)c1ccc2ccccc2c1O | inactive
CC12CC3CC(C)(C1)CC(N)(C3)C2 | inactive
CCCOC(=O)c1c(Cl)c(Cl)c(Cl)c(Cl)c1C(=O)OCCC | inactive
NC(=O)c1ccccc1[N+](=O)[O-] | inactive
CCCCCCCCCCCCCC(=O)OCC(O)CO (centres undefined) | inactive
Cc1ccc(NC(=O)N(C)C)cc1NC(=O)N(C)C | inactive
CNS(=O)(=O)c1cc(C(=O)N2CCC(CCN3C4CCC3CC(n3c(C)nc5ccccc53)C4)(c3cccc(F)c3)CC2)c(Cl)cc1F (centres undefined) | inactive
CC/C=C\C/C=C\C/C=C\CCCCCCCC(=O)OCC | inactive
CO[C@@H]1[C@@H](OC)[C@H](C)[C@@](O)(CC(=O)O)O[C@H]1[C@H](C)[C@H]1O[C@@]2(CC[C@@](C)([C@H]3CC[C@@](C)([C@@H]4O[C@@H]([C@H]5O[C@](C)(O)[C@H](C)C[C@@H]5C)C[C@@H]4OC4C[C@H](OC)[C@@H](OC)[C@H](C)O4)O3)O2)C[C@H](O)[C@H]1C (some centres undefined) | 2.98 µM (active)
O=S(=O)(Cl)c1c(Cl)cccc1Cl | inactive
COc1ccc(-n2nc(C(F)F)cc2-c2ccc(S(C)=O)cc2)cc1 (centres undefined) | inactive
CCOC(=O)c1ccc(NC(=O)CN2CCCCC2)cc1 | inactive

SMILES | Potency
CC1=CC[C@@H]2C[C@H]1C2(C)C | inactive
O=[N+]([O-])C1(Br)COCOC1 | inactive
CC(=O)OC(C)C[N+](C)(C)C (centres undefined) | inactive
FC(F)(F)C(F)(F)C(F)(F)C(F)(F)CCI | inactive
CCN(Cc1cccc(S(=O)(=O)O)c1)c1ccc(C(=C2C=CC(=[N+](CC)Cc3cccc(S(=O)(=O)O)c3)C=C2)c2ccc(O)cc2S(=O)(=O)[O-])cc1 | 33.1 µM (active)
CC(C)(C(=O)c1cccnc1)c1cccnc1 | inactive
CC(C)C(O)C(C)(C)CO (centres undefined) | inactive
COc1ccc(C(=O)NCc2ccc(OCCN(C)C)cc2)cc1OC | inactive
Cc1cc(CCC(=O)OCCOCCOCCOC(=O)CCc2cc(C)c(O)c(C(C)(C)C)c2)cc(C(C)(C)C)c1O | inactive
CC(CO)(CO)C(=O)O | inactive
CC(C)OC(=O)c1ccccc1C(=O)OC(C)C | inactive
COC(=O)C1=C(C)NC(C)=C(C(=O)OC(C)(C)CN(C)CCC(c2ccccc2)c2ccccc2)C1c1cccc([N+](=O)[O-])c1 (centres undefined) | inactive
CC1C(C)(C)C2=C(C(=O)CCC2)C1(C)C (centres undefined) | inactive
CCCCCCCCCCCCCOS(=O)(=O)O | inactive
CC(CCc1ccc(O)cc1)NCCc1ccc(O)c(O)c1 (centres undefined) | inactive
COc1cc(NC(C)CCCN)c2ncccc2c1 (centres undefined) | 10.1 µM (active)
CCN(CC)CCOc1ccccc1C(=O)CCc1ccccc1 | inactive
